Residue numbers refer to the chain shown, from its start. Over roughly 16,000 sequences, “ka relative to ugcaugu” has its median near 0.096; the highest 2% begin near 0.35. This is one part of a sample in which the highest values are shown more often than they occur.
T1: RBFOX1 RRM RbFoxmut (Fox-RRM*) (Homo sapiens, UniProt Q9NWB1 109-208, R118D;E147R;N151S;E152T)
T1 sequence: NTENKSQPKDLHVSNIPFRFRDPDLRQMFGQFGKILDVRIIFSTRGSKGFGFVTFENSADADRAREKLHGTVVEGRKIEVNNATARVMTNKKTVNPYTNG

B1: GGCCUAA (DNA:RNA)
RNA: GGGAGACCGGAAUUCAGAUUGUCCGGCCUAAUUAAAUCCCGUCGUAGCCACCA
DNA 1: CAATCTGAATTCCGGTCTCCC
DNA 2: TGGTGGCTACGACGGGATT
B2: GUUCGUA (DNA:RNA)
RNA: B1 RNA with G26U, C27U, U29G, A30U
DNA 1: CAATCTGAATTCCGGTCTCCC
DNA 2: TGGTGGCTACGACGGGATT
B3: UUCUUCA (DNA:RNA)
RNA: B1 RNA with G25U, G26U, C28U, A30C
DNA 1: CAATCTGAATTCCGGTCTCCC
DNA 2: TGGTGGCTACGACGGGATT
B4: UGCGUAU (DNA:RNA)
RNA: B1 RNA with G25U, C28G, A31U
DNA 1: CAATCTGAATTCCGGTCTCCC
DNA 2: TGGTGGCTACGACGGGATT
B5: AUAGGAG (DNA:RNA)
RNA: B1 RNA with G25A, G26U, C27A, C28G, U29G, A31G
DNA 1: CAATCTGAATTCCGGTCTCCC
DNA 2: TGGTGGCTACGACGGGATT
B6: CAGGGCG (DNA:RNA)
RNA: GGGAGACCGGAAUUCAGAUUGUCCCAGGGCGUUAAAUCCCGUCGUAGCCACCA
DNA 1: CAATCTGAATTCCGGTCTCCC
DNA 2: TGGTGGCTACGACGGGATT
B7: GAUCCAA (DNA:RNA)
RNA: B1 RNA with G26A, C27U, U29C
DNA 1: CAATCTGAATTCCGGTCTCCC
DNA 2: TGGTGGCTACGACGGGATT
B8: AGCUUUC (DNA:RNA)
RNA: B1 RNA with G25A, C28U, A30U, A31C
DNA 1: CAATCTGAATTCCGGTCTCCC
DNA 2: TGGTGGCTACGACGGGATT
B9: CGAUGCG (DNA:RNA)
RNA: B6 RNA with A26G, G27A, G28U
DNA 1: CAATCTGAATTCCGGTCTCCC
DNA 2: TGGTGGCTACGACGGGATT
B10: GAAUGCG (DNA:RNA)
RNA: B6 RNA with C25G, G27A, G28U
DNA 1: CAATCTGAATTCCGGTCTCCC
DNA 2: TGGTGGCTACGACGGGATT
B11: GAAUCCC (DNA:RNA)
RNA: B6 RNA with C25G, G27A, G28U, G29C, G31C
DNA 1: CAATCTGAATTCCGGTCTCCC
DNA 2: TGGTGGCTACGACGGGATT
B12: GAAUGCC (DNA:RNA)
RNA: B6 RNA with C25G, G27A, G28U, G31C
DNA 1: CAATCTGAATTCCGGTCTCCC
DNA 2: TGGTGGCTACGACGGGATT
B13: GGAUGCC (DNA:RNA)
RNA: B6 RNA with C25G, A26G, G27A, G28U, G31C
DNA 1: CAATCTGAATTCCGGTCTCCC
DNA 2: TGGTGGCTACGACGGGATT
B14: CGAUGCC (DNA:RNA)
RNA: B6 RNA with A26G, G27A, G28U, G31C
DNA 1: CAATCTGAATTCCGGTCTCCC
DNA 2: TGGTGGCTACGACGGGATT
B15: CUUCGUG (DNA:RNA)
RNA: B6 RNA with A26U, G27U, G28C, C30U
DNA 1: CAATCTGAATTCCGGTCTCCC
DNA 2: TGGTGGCTACGACGGGATT
B16: CACUUAC (DNA:RNA)
RNA: B1 RNA with G25C, G26A, C28U, A31C
DNA 1: CAATCTGAATTCCGGTCTCCC
DNA 2: TGGTGGCTACGACGGGATT
B17: CGAAUGA (DNA:RNA)
RNA: B1 RNA with G25C, C27A, C28A, A30G
DNA 1: CAATCTGAATTCCGGTCTCCC
DNA 2: TGGTGGCTACGACGGGATT
B18: GGAAUGA (DNA:RNA)
RNA: B1 RNA with C27A, C28A, A30G
DNA 1: CAATCTGAATTCCGGTCTCCC
DNA 2: TGGTGGCTACGACGGGATT
B19: GAUGAUU (DNA:RNA)
RNA: B6 RNA with C25G, G27U, G29A, C30U, G31U
DNA 1: CAATCTGAATTCCGGTCTCCC
DNA 2: TGGTGGCTACGACGGGATT
B20: GAAAUGA (DNA:RNA)
RNA: B1 RNA with G26A, C27A, C28A, A30G
DNA 1: CAATCTGAATTCCGGTCTCCC
DNA 2: TGGTGGCTACGACGGGATT
B21: GUCCGAA (DNA:RNA)
RNA: B1 RNA with G26U, U29G
DNA 1: CAATCTGAATTCCGGTCTCCC
DNA 2: TGGTGGCTACGACGGGATT
B22: GACCGAA (DNA:RNA)
RNA: B1 RNA with G26A, U29G
DNA 1: CAATCTGAATTCCGGTCTCCC
DNA 2: TGGTGGCTACGACGGGATT
B23: GAAUUGA (DNA:RNA)
RNA: B1 RNA with G26A, C27A, C28U, A30G
DNA 1: CAATCTGAATTCCGGTCTCCC
DNA 2: TGGTGGCTACGACGGGATT
B24: GAAUGAU (DNA:RNA)
RNA: B6 RNA with C25G, G27A, G28U, C30A, G31U
DNA 1: CAATCTGAATTCCGGTCTCCC
DNA 2: TGGTGGCTACGACGGGATT
B25: CGUUAAA (DNA:RNA)
RNA: B1 RNA with G25C, C27U, C28U, U29A
DNA 1: CAATCTGAATTCCGGTCTCCC
DNA 2: TGGTGGCTACGACGGGATT
B26: GAAUUUU (DNA:RNA)
RNA: B1 RNA with G26A, C27A, C28U, A30U, A31U
DNA 1: CAATCTGAATTCCGGTCTCCC
DNA 2: TGGTGGCTACGACGGGATT
B27: GAAUGAA (DNA:RNA)
RNA: B1 RNA with G26A, C27A, C28U, U29G
DNA 1: CAATCTGAATTCCGGTCTCCC
DNA 2: TGGTGGCTACGACGGGATT
B28: GUAAUGA (DNA:RNA)
RNA: B1 RNA with G26U, C27A, C28A, A30G
DNA 1: CAATCTGAATTCCGGTCTCCC
DNA 2: TGGTGGCTACGACGGGATT

molecular target: T1, RBFOX1 RRM RbFoxmut (Fox-RRM*); assay: EMSA; HiTS-Eq, 1 nM pool, 10 min; buffer printed only for the single-RNA assays: 10 mM Tris pH 7.5, 150 mM NaCl, 3.4 mM EDTA, 0.001% NP-40, 30 C; conditions: tags: His6 N-terminal (pET28a); label: 5' 32P
Outline: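 A pool of RNA with 7 randomized nucleotides, 5′-radiolabelled and with DNA-annealed flanks, was equilibrated at 1 nM for 10 min in 50 µL with purified RbFox RRM, wild type or mutant, across increasing protein concentrations. Free RNA was separated by 8% native PAGE, excised, reverse-transcribed, barcoded by PCR and sequenced. Relative association constants were obtained from read-count changes of each RNA species versus the control reaction and normalised to the cognate motif.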

| Binder | binding signal |
| --- | --- |
| B1 | 0.0594 KA relative to UGCAUGU |
| B2 | 0.155 KA relative to UGCAUGU |
| B3 | 0.111 KA relative to UGCAUGU |
| B4 | 0.143 KA relative to UGCAUGU |
| B5 | 0.097 KA relative to UGCAUGU |
| B6 | 0.123 KA relative to UGCAUGU |
| B7 | 0.0776 KA relative to UGCAUGU |
| B8 | 0.0646 KA relative to UGCAUGU |
| B9 | 0.113 KA relative to UGCAUGU |
| B10 | 0.763 KA relative to UGCAUGU |
| B11 | 0.0694 KA relative to UGCAUGU |
| B12 | 0.356 KA relative to UGCAUGU |
| B13 | 0.168 KA relative to UGCAUGU |
| B14 | 0.206 KA relative to UGCAUGU |
| B15 | 0.135 KA relative to UGCAUGU |
| B16 | 0.1 KA relative to UGCAUGU |
| B17 | 1.04 KA relative to UGCAUGU |
| B18 | 0.772 KA relative to UGCAUGU |
| B19 | 0.084 KA relative to UGCAUGU |
| B20 | 0.0974 KA relative to UGCAUGU |
| B21 | 0.0703 KA relative to UGCAUGU |
| B22 | 0.0991 KA relative to UGCAUGU |
| B23 | 0.129 KA relative to UGCAUGU |
| B24 | 0.641 KA relative to UGCAUGU |
| B25 | 0.107 KA relative to UGCAUGU |
| B26 | 0.1 KA relative to UGCAUGU |
| B27 | 0.873 KA relative to UGCAUGU |
| B28 | 0.121 KA relative to UGCAUGU |
